In PubChem BioAssay AID1851 (National Center for Advancing Translational Sciences (NCATS), 2009) one finds AC50 and activity, negative = inhibition data, which are given here for 97 compounds.

Among all 16,000 compounds or so, about 5,700 (36%) were called active. Inconclusive results (about 24%) are left out. This is one part of the list. Unmarked numbers belong to inactive results. Calls follow the shape of the dose curve; as a rule, active = well fitted curve in the direction sought with a large enough effect; inconclusive = small, poorly fitted or top-dose-only effect, or effect the other way; inactive = no such curve, though single readings can be large or run the other way.
% is scaled to controls: 0 for no effect and ±100 for the full control effect.

Cytochrome P450 1A2 (Homo sapiens), sequence (P05177 whole entry, looked up): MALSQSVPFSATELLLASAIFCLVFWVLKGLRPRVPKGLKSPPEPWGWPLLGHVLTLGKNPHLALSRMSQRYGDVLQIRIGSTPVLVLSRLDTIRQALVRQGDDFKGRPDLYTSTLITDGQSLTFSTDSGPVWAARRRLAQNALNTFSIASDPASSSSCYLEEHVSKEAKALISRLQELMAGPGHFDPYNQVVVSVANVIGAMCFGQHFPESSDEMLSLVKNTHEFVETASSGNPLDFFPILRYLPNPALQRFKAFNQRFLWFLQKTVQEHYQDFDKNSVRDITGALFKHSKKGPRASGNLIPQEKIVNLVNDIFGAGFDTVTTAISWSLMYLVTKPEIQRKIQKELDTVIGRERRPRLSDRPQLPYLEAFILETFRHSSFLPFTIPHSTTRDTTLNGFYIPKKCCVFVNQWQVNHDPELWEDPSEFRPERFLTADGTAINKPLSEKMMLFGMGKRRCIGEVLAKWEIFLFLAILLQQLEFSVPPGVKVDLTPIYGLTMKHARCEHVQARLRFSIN

The assay has as its target Cytochrome P450 1A2 (Homo sapiens) (UniProt P05177). Nature of the assay: Cytochrome panel assay with activity outcomes. Particulars: recombinant CYP, pro-luciferin dealkylation, luminescence, p450-cyp1a2; series mostly up to 57.1 µM.
The AC50 is the concentration at which the activity in the assay is half-maximal. For `C/C(=N\NC(=O)c1ccc(Cl)cc1)c1cccc(NC(=O)C(C)C)c1`, the half-maximal activity concentration (AC50) is 3.55 µM (active).
For `CCOC(=O)C1CCCN(c2ncnc3c2cnn3-c2cccc(C)c2)C1` (configuration not stated), the half-maximal activity concentration (AC50) was 14.1 µM (active).
The same measure, in the same setting: the same measure for `COc1ccc2oc(=O)c(C(=O)Oc3ccc(NC(C)=O)cc3)cc2c1`: “inactive”; for `CCOC(=O)c1ccccc1Oc1c(F)c(F)nc(NCCO)c1F`: 8.91 µM (active).
Still for that read-out and setting: in the case of `c1ccc(CNc2ncnc3ccc(-c4cccnc4)cc23)cc1` it was 0.126 µM (active); in that of `O=[N+]([O-])c1ccc(Cl)c(CNc2ncnc3c2ncn3[C@@H]2CCCCO2)c1`, 5.01 µM (active).
The same measure, in the same setting: in the case of `COc1cccc(-c2ccc3ncnc(Nc4ccccc4)c3c2)c1` it was 1 µM (active); in that of `FC(F)(F)c1ccccc1-c1nc(Nc2ccncc2)c2ccccc2n1`, 10 µM (active); in that of `COC(=O)C(C)(C(=O)OC)c1ccc([N+](=O)[O-])cn1`, “inactive”.
As to `c1ccc(Nc2ncncc2-c2ccoc2)cc1`, the concentration at half-maximal activity (AC50) is 1 µM (active).
Turning to `Cc1cc2c(ncn2Cc2ccccc2)c([N+](=O)[O-])c1C`, the concentration at half-maximal activity (AC50) was 5.62 µM (active).
Same read-out and setting: the same measure for `Nc1[nH]nc2nc3ccccc3nc12`: 0.316 µM (active).
As to `CC(C)(CC(=O)Nc1ccccc1)C(=O)O`, the activity, negative = inhibition was -15.9% [at 11.4 µM].
As for `Cc1cc(Oc2ccccc2)nc(NCc2ccccc2)n1`, the AC50 is 12.6 µM (active).
On the same count and under the same terms, in the case of `CCC(=O)NC(=S)N1CCN(c2ccc([N+](=O)[O-])cc2Cl)CC1` it was 12.6 µM (active); in that of `O=C(OCc1ccccc1)/C(=C/c1ccc(Cl)cc1)NC(=O)c1ccccc1Cl`, 0.891 µM (active).
Still for that read-out and setting: in the case of `CCCCNCCOCCOc1ccc(C)cc1[N+](=O)[O-]` it was 0.794 µM (active).
In the case of `O=C(Nc1ccc(F)cc1)c1ccc(-n2ccnc2)nc1`, the AC50 is 0.501 µM (active).
On the same count and under the same terms, in the case of `CC1CCN(CC(=O)Nc2cccc([N+](=O)[O-])c2)CC1` it was “inactive”; in that of `CN(C)CC(O)COc1cccc(OCC(O)CN(C)C)c1` (configuration not stated), “inactive”.
For the compound `Cc1cc(C)c2cc(C#N)c(NCCOC(=O)c3ccccc3C)nc2c1`, the AC50 was 1.26 µM (active).
Turning to `COc1ccc(NC(=O)c2cccs2)c([N+](=O)[O-])c1`, the half-maximal activity concentration (AC50) is 3.16 µM (active).
The same measure, in the same setting: the same measure for `COc1cc(OC)c(OC)cc1C=NCC1(c2ccccc2)CCCC1`: 8.91 µM (active).
Same read-out and setting: in the case of `O=S(=O)(c1ccccc1)N1CCC2(CC1)CN(c1ncccn1)C2` it was “inactive”.
With `COCCN(C(=O)c1ccco1)c1nnc(-c2ccc(OC)cc2)s1`, the AC50 is 15.8 µM (active).
Same read-out and setting: in the case of `Cc1ccccc1/C=C\C1=NCCN1` it was 6.31 µM (active).
As for `Nc1ccc(S(=O)(=O)NCc2nccs2)cc1`, the activity, negative = inhibition was -10.5% [at 2.29 µM].
In the case of `CCN=C(N)CSS(=O)(=O)O`, the activity, negative = inhibition is -10.1% [at 11.4 µM].
`CC(=O)Nc1nnc(SCc2ccc(F)cc2)s1`: the AC50 was 10 µM (active).
As for `CCOC(=O)N1CCN(C(=O)CNS(=O)(=O)c2cccs2)CC1`, the AC50 result is “inactive”.
Same read-out and setting: the same measure for `Cc1nn(S(=O)(=O)c2cccs2)c(C)c1Sc1ccc([N+](=O)[O-])cc1`: “inactive”.
The same measure, in the same setting: the same measure for `CCN(CC)S(=O)(=O)c1ccc2c3c(cccc13)C(=O)S2`: 1.26 µM (active); for `Cc1ccc(S(=O)(=O)N[C@H](C(=O)N2CCC(C(=O)NCC(=O)O)CC2)C(C)C)cc1`: “inactive”; for `CCOc1ccc(CNC(=O)C2CC(=O)N(C3CCCC3)C2)cc1OC` (configuration not stated): “inactive”.
On the same count and under the same terms, in the case of `Cc1ccc(NC2c3ncccc3C(=O)N2Cc2ccc(F)cc2)cc1` (configuration not stated) it was 11.2 µM (active).
Turning to `FC(F)(F)c1ccccc1-c1cc(N2CCNCC2)ncn1`, the AC50 was 5.01 µM (active).
With `COC(=O)[C@@]1(Cc2ccc(OC)cc2)[C@@H]2[C@@H](CC(=O)[C@H]2CC(=O)C(=O)N2CCCC2)CN1C(=O)c1ccccc1`, the AC50 result is “inactive”.
On the same count and under the same terms, the same measure for `O=C(CSc1nc2ccccc2s1)N1c2ccccc2Sc2ccc(C(F)(F)F)cc21`: 1.12 µM (active); for `Cc1ccc([N+](=O)[O-])cc1NC(=S)NC(=O)C(C)(C)C`: 0.2 µM (active); for `CC1CCN(C(=O)CN(C)S(=O)(=O)c2cccc3nsnc23)CC1`: “inactive”.
The same measure, in the same setting: in the case of `O=C(c1cnccn1)N1CCC[C@@]2(CCN(c3ncccn3)C2)C1` it was “inactive”; in that of `COc1ccc(-c2nc3c([nH]2)c(=O)n(C)c(=O)n3C)c(OC)c1`, 2 µM (active).
Still for that read-out and setting: in the case of `NC(=O)CSc1nc2sc(-c3ccccc3)cc2c(=O)n1N` it was 5.01 µM (active); in that of `Cc1ccc(C2C(C=Nc3c(C)n(C)n(-c4ccccc4)c3=O)=C(c3ccccc3)Oc3ccccc32)cc1` (configuration not stated), “inactive”; in that of `NC(N)=NC(=O)Cc1c(Cl)cccc1Cl`, “inactive”.
Consider `CCNc1ncc2ncc(=O)n(CCc3ccccc3)c2n1`, for which the half-maximal activity concentration (AC50) is 1 µM (active).
Same read-out and setting: in the case of `Cc1ccc(-n2c(CCC(=O)O)ccc2-c2cccs2)cc1C` it was 14.1 µM (active); in that of `O=C1CCCN1CC(O)CS(=O)(=O)c1ccccc1` (configuration not stated), “inactive”; in that of `COc1cc(CC(=O)O)c(C(C)=O)cc1OC`, “inactive”.
On the same count and under the same terms, in the case of `CN(C)Cc1ccccc1-c1cc(N(C)Cc2ccco2)ncn1` it was 15.8 µM (active).
On the same count and under the same terms, the same measure for `COc1cccc(-c2nc(N(C)Cc3ccco3)c3ccccc3n2)c1`: 0.316 µM (active).
For the compound `C=CCn1c(SCc2ccc(C(=O)Nc3ccccc3)cc2)nnc1-c1ccccc1`, the AC50 is 14.1 µM (active).
The same measure, in the same setting: in the case of `CN(C)c1ccc(-c2nc(NCc3cccnc3)c3ccccc3n2)cc1` it was 1.58 µM (active).
As to `O=C(NCc1cccnc1)[C@@H]1[C@@H](C(=O)O)[C@H]2CC[C@@H]1O2`, the activity, negative = inhibition is -11% [at 11.4 µM].
Still for that read-out and setting: the same measure for `CC(=O)OC[C@@H]1O[C@@H](O/N=C2/C[C@@H](O)[C@@H](O)[C@@H]3[C@@H]4C(=O)N([C@@H](C)c5ccccc5)C(=O)[C@H]4CC[C@@H]23)[C@H](OC(C)=O)[C@H](OC(C)=O)[C@@H]1OC(C)=O`: 4.64% [at 11.4 µM].
As to `Nc1n[nH]c2ccccc12`, the activity, negative = inhibition was -9.07% [at 2.29 µM].
For `COc1ccc(/C=N/NC(=O)CCCC(=O)NC2CCCCC2)cc1`, the concentration at half-maximal activity (AC50) is 11.2 µM (active).
Same read-out and setting: the same measure for `Oc1ccc2ccccc2c1C=NCc1c(O)ccc2ccccc12`: 1.58 µM (active).
The same measure, in the same setting: the same measure for `O=C(c1ccco1)N1CCC[C@@]2(CCN(c3cccc(-c4ccccc4)c3)C2)C1`: 15.8 µM (active).
With `CO[C@@H]1/C=C\O[C@]2(C)Oc3c(C)c(O)c4c(O)c(cc(O)c4c3C2=O)NC(=O)/C(C)=C\C=C/[C@H](C)[C@@H](O)[C@H](C)[C@H](O)[C@H](C)[C@H](OC(C)=O)[C@@H]1C`, the activity, negative = inhibition was -9.97% [at 11.4 µM].
Same read-out and setting: the same measure for `C[C@@H](c1ccccc1)N1C(=O)[C@H]2[C@H]3[C@H](O)[C@H](O)C/C(=N/OC[C@@H](O)COCc4ccco4)[C@@H]3CC[C@@H]2C1=O`: -14.6% [at 11.4 µM].
`COc1ccccc1-c1cc(C(F)(F)F)nc(S(=O)(=O)CCCC(=O)NC(C)C)n1`: the concentration at half-maximal activity (AC50) was 2 µM (active).
Regarding `O=C(c1cnccn1)N1CCC2(CC1)CN(c1ccncc1)C2`, the AC50 entry was “inactive”.
Same read-out and setting: in the case of `COc1ccc(/C(C)=N/NC(=O)c2ccc(CSc3cccc4cccnc34)cc2)cc1OC` it was 11.2 µM (active).
Same read-out and setting: the same measure for `COc1cc(S(C)=O)ccc1-c1nc2ncccc2[nH]1` (configuration not stated): 0.251 µM (active).
Consider `CC(C)c1ccc(/C=C2\C=C(c3ccc4ccccc4c3)OC2=O)cc1`, for which the activity, negative = inhibition is -24.7% [at 2.29 µM].
For the compound `O=C1NC(=S)N/C1=C/c1cccc([N+](=O)[O-])c1O`, the AC50 result is “inactive”.
On the same count and under the same terms, in the case of `COc1ccc(Oc2nc(C)cc(C)c2S(=O)(=O)c2ccc(C)cc2)cc1` it was “inactive”; in that of `CCOc1cc(CN2CCN(c3ccc(C(C)=O)cc3)CC2)ccc1OC`, “inactive”; in that of `Cc1ccc2cc(C(=O)O)c(C)nc2c1`, “inactive”.
On the same count and under the same terms, in the case of `O=c1cnc2cnc(Oc3cccc(Cl)c3)nc2n1Cc1ccc(F)cc1` it was 15.8 µM (active); in that of `O=S(=O)(NCc1cc(-c2ccccc2)no1)c1ccc(Cl)cc1`, 7.08 µM (active); in that of `CC[C@H](C)N(C)C(=O)c1cc2ccccc2c(-c2ccccc2Cl)n1`, “inactive”.
`Cc1ccc(NS(=O)(=O)c2cc(C(=O)NCc3ccccn3)ccc2Cl)cc1`: the AC50 was 5.01 µM (active).
Still for that read-out and setting: the same measure for `CSc1nsc(SC)c1C(=O)Nc1ccc(C)cc1`: 7.08 µM (active); for `Cc1ccc(S(=O)(=O)O/N=C2/CCCc3occc32)cc1`: “inactive”; for `COc1ncnc(NS(=O)(=O)c2ccc(N)cc2)c1OC`: “inactive”.
For the compound `C/C(CCN1CCc2nc(-c3ccccc3)c(-c3ccccc3)cc2C1)=N\O[C@@H](C)c1cn([C@@H]2COC[C@@H]2O)nn1`, the activity, negative = inhibition is -3.92% [at 11.4 µM].
With `O=C(O)CC[C@]1(C(=O)O)CCC(=O)c2ccccc21`, the activity, negative = inhibition is -9.13% [at 11.4 µM].
Consider `COc1ccc(C(C(=O)Nc2ccc(F)cc2)N(C(=O)Cn2nnc3ccccc32)C2CC2)cc1` (configuration not stated), for which the AC50 result is “inactive”.
On the same count and under the same terms, the same measure for `CN1C(=O)C[C@H](c2ccccc2)C1=O`: “inactive”; for `CS(=O)c1ccc(-c2nc(-c3ccc(F)cc3)c(-c3ccncc3)[nH]2)cc1` (configuration not stated): 0.631 µM (active).
The same measure, in the same setting: in the case of `CS(=O)(=O)Nc1cccc(-c2cncnc2-n2ccnc2)c1` it was 15.8 µM (active); in that of `COc1ccc(-n2c(=O)cnc3cnc(N(C)C)nc32)cc1`, 5.01 µM (active); in that of `NC(=O)CNCCC(c1ccccc1)c1ccccc1`, “inactive”.
The same measure, in the same setting: the same measure for `Cc1cc(=O)[nH]c(-n2[nH]c(C)cc2=O)n1`: “inactive”; for `Cc1ccc(N=Nc2ccc(N)cc2C)c(S(N)(=O)=O)c1`: 0.501 µM (active).
As for `Cc1cnc(CNc2ccnc(-c3ccoc3)n2)cn1`, the AC50 was 12.6 µM (active).
`O=C(O)CCc1ccc(-c2ccc(Cl)cc2)n1CCC(=O)O`: the AC50 entry was “inactive”.
The same measure, in the same setting: in the case of `Cc1cccc(CNc2ncncc2-c2cccc(NS(C)(=O)=O)c2)c1` it was 12.6 µM (active).
`CCCc1ncc(C[n+]2ccccc2C)c(N)n1`: the AC50 result is “inactive”.
Still for that read-out and setting: the same measure for `COc1ccc(C(=O)CCN(C)C)c2ccccc12`: 1.58 µM (active); for `CCOc1cc(NC(=O)c2cccs2)c(OCC)cc1NC(=O)c1ccco1`: “inactive”.
Still for that read-out and setting: in the case of `O=C(NNC(=O)C1CC(c2cccnc2)=NO1)Nc1cccc(F)c1` (configuration not stated) it was 14.1 µM (active).
Same read-out and setting: the same measure for `COCC(=O)N1CCC2(CCCN(Cc3ccccc3OC)C2)CC1`: “inactive”; for `Cc1ccc(C(=O)c2cn(-c3ccc(F)c(Cl)c3)nn2)cc1`: “inactive”.
In the case of `CN(C)CCCO[C@H]1[C@@H]2OC(C)(C)O[C@@H]2O[C@@H]1[C@H](O)CO`, the AC50 result is “inactive”.
